Consider 40 molecules from PubChem BioAssay (Tox21).

Results filed as inconclusive are left out. Where a call stands in place of a potency, no number is given. Unmarked numbers belong to inactive results. The source made the active and inactive calls. The call rests on the fitted dose curve; in most records, active means well fitted cell-killing curve with a large enough effect in the repeat runs; inconclusive means weak or mixed curves, or effect the other way; inactive means flat fitted curve, though single readings scatter.
Potency means the concentration at half of the fitted maximal effect.

A short description of this test: cAMP Responsive Elements (CRE) small molecule antagonists, cell-based qHTS assay: qHTS cell viability counter screen (AID 2060913). Further: nearly all actives have a fitted effect of over 40% in size. The following applies: CRE-bla HEK293T viability, CellTiter-Glo luminescence, 5 h; series mostly up to 92.4 µM. Put shortly:
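CRE-bla HEK293T cells were seeded in assay medium with 10% dialyzed FBS, incubated 18 hrs at 37 C, then exposed to compounds plus 0.25 uM final NKH477 for 3 hrs. Viability was read by CellTiter-Glo luminescence after 30 min, in the same wells.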
Take `O=C(Nc1ccc(S(=O)(=O)N2CCOCC2)cc1)c1cc(Cl)ccc1NS(=O)(=O)c1ccc(Cl)s1`: the Potency result is “inactive”.
Same read-out and setting: for `NNS(=O)(=O)c1ccc(Oc2ccc(S(=O)(=O)NN)cc2)cc1` the value was “inactive”.
`CC(C)(C)OC(=O)N1C[C@@H](F)C[C@H]1C(=O)O`: the Potency entry is “inactive”.
On to `C=C/C=C/C=C/CCCCC`, for which the viability change, negative = cytotoxic was -0.548% [at 18.9 µM].
Turning to `NS(=O)(=O)c1ccc(NC(=O)CCC(=O)O)cc1`, the Potency result is “inactive”.
The same measure, in the same setting: for `CC(C)(c1cc(Br)c(OCCO)c(Br)c1)c1cc(Br)c(OCCO)c(Br)c1` the value was “inactive”.
As to `CCCCC(CC)CNC(=O)CC(C)OC(=O)CCC(=O)O` (stereo not given), the Potency result was “inactive”.
On the same count and under the same terms, then `CCCCN(CCO)CCO`, with “inactive”; and `COC(=O)c1c(Cl)c(Cl)c(C(=O)OC)c(Cl)c1Cl`, with “inactive”; and `N#CC1(O)CCCCC1`, with “inactive”.
For the molecule `S=C1NC=NC2N=CNC12` (stereo not given), the Potency was 3.06 µM (active).
With `CNC(=O)CN(CCN(CCN(CC(=O)[O-])CC(=O)NC)CC(=O)[O-])CC(=O)[O-].O.[Gd+3]`, the Potency result is “inactive”.
The same measure, in the same setting: for `CC(=O)Nc1ncc([N+](=O)[O-])s1` the value was “inactive”.
Same read-out and setting: then `CCO[Si](CCCN=C=O)(OCC)OCC`, with “inactive”; and `c1ccc2c(c1)ccc1ccccc12`, with “inactive”.
Consider `C[C@@H]1CN(CCCn2c3ccccc3c3ccccc32)C[C@H](C)N1`, for which the Potency entry was “inactive”.
Regarding `CCCCCCCCCCCCCCCCC`, the Potency result is “inactive”.
Take `CC1=CC[C@H](C(C)C)C=C1`: the Potency result is “inactive”.
Consider `CC1(C)OC(=O)NC1=O`, for which the Potency entry is “inactive”.
Regarding `CC(C)COCC(CN(Cc1ccccc1)c1ccccc1)N1CCCC1` (stereo not given), the Potency was 29.8 µM (active).
For `C[C@@H]1[C@H](O)[C@@H](C)/C=C/C=C\C=C\C=C\C=C\C=C\C=C\[C@H](O[C@@H]2O[C@H](C)[C@@H](O)[C@H](N)[C@@H]2O)C[C@@H]2O[C@](O)(C[C@@H](O)C[C@@H](O)[C@H](O)CC[C@@H](O)C[C@@H](O)CC(=O)O[C@H]1C)C[C@H](O)[C@H]2C(=O)O` (stereo in doubt), the Potency result was “inactive”.
As for `CO/N=C1\CN(c2nc3c(cc2F)c(=O)c(C(=O)O)cn3C2CC2)CC1CN` (stereo not given), the Potency result was “inactive”.
Regarding `CC1=C(C(=O)OC(C)C)C(c2cccc([N+](=O)[O-])c2)C(C(=O)OC2CN(C(c3ccccc3)c3ccccc3)C2)=C(N)N1` (stereo not given), the Potency entry is “inactive”.
With `N=C(N=C(N)N)N1CCOCC1`, the Potency result was “inactive”.
Take `CC(=O)Oc1ccc(C2(c3ccc(OC(C)=O)cc3)Oc3ccccc3NC2=O)cc1`: the Potency entry was “inactive”.
In the case of `Nc1ccc2c(c1)CN1C(=O)c3ccccc3C1=N2`, the viability change, negative = cytotoxic is -16.9% [at 18.9 µM].
For the molecule `C=CC(=O)CCCCC`, the Potency result was “inactive”.
With `COc1cccc2c1C(=O)c1c(O)c3c(c(O)c1C2=O)C[C@@](O)(C(C)=O)C[C@@H]3O[C@H]1C[C@H](N)[C@H](O)[C@H](C)O1`, the Potency entry is “inactive”.
In the case of `CN(C)CCC(c1ccc(Cl)cc1)c1ccccn1` (stereo not given), the Potency result was “inactive”.
As to `O=C=NCc1cccc(CN=C=O)c1`, the viability change, negative = cytotoxic is 5.35% [at 18.9 µM].
Take `CC(=O)CC(=O)N(C)C`: the Potency result is “inactive”.
For `COC(=O)C(C)Oc1ccc(Oc2ncc(C(F)(F)F)cc2Cl)cc1` (stereo not given), the Potency entry is “inactive”.
On the same count and under the same terms, for `NNc1nnc(NN)c2ccccc12` the value was “inactive”; for `CC(O)CN(CCCN(C)C)CCCN(C)C` (stereo not given), “inactive”; for `C[C@H]1C[C@H]2[C@@H]3CCC4=CC(=O)C=C[C@]4(C)[C@@]3(F)[C@@H](O)C[C@]2(C)[C@@]1(O)C(=O)CO`, “inactive”.
For `Cc1ccc(C(C)C)c(O)c1`, the Potency result was “inactive”.
Turning to `Cc1cc(SC2=C(O)C[C@@](CCc3ccc(N)cc3)(C(C)C)OC2=O)c(C(C)(C)C)cc1CO`, the Potency result was “inactive”.
Same read-out and setting: for `[O-][n+]1ccccc1SSc1cccc[n+]1[O-]` the value was 0.461 µM (active); for `O=C(O)CCn1c2c(c3ccccc31)C[C@H](NS(=O)(=O)c1ccc(F)cc1)CC2`, “inactive”.
As to `CC(=O)c1ccccc1`, the Potency entry was “inactive”.
